In PubChem BioAssay AID1272365 (Small Molecule Screening Facility, UW Madison, 2018):
“And” between values parts separate entries of the source, which are not always exact repeats. Equal entries are not always repeated. Hit rate of the full screen: of about 430,000 compounds, about 2,600 (0.6%) were called active. For the sample, actives were picked, then their nearest neighbours and some compounds at random. Unmarked numbers belong to inactive results. Rule as the data show it: active = inhibition mostly above about 37% (no sharp cut-off); inactive = mostly below about 20%.

The compounds below were run on PriA–SSB C-terminal tail interaction (Klebsiella pneumoniae) (assay: inhibitors of Klebsiella pneumoniae PriA binding to SSB C-terminal tail, primary screen, biochemical, AlphaScreen (AID 1272365;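 also: plate controls were negative control peptide for no effect and reference peptide for full effect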)). Conditions: AlphaScreen SSBct-PriA binding, biotinylated peptide; at 33 µM, active compounds read high.

SMILES	inhibition
COc1ccc(S(=O)(=O)N2CCOCC2)cc1NC(=O)CSc1cc(C)ccc1C	49.7% (active)
O=[N+]([O-])c1cc(S(=O)(=O)N2CCCC2)ccc1NN=C1CCCC1	11.5%
O=C(c1cc(-c2cccs2)on1)N1CCC[C@H](Cc2nc(-c3ccsc3)no2)C1	3%
CC1CCCC(C)N1N=Cc1ccc([N+](=O)[O-])cc1 (stereo unspecified)	46.8% (active)
O=C(Nc1cc2ccccc2cc1NC(=O)c1ccc(N2C(=O)CCC2=O)cc1)c1ccc(N2C(=O)CCC2=O)cc1	0%
COc1cccc2c1C(=O)c1c(O)c3c(c(O)c1C2=O)CC(O)(C(C)=NNC(=O)c1ccc(Cl)c(Cl)c1)CC3OC1CC(N)C(O)C(C)O1 (stereo unspecified)	57.5% (active)
COC(=O)c1ccc(NC(=O)C2CCCN(c3ccc(-c4ccc(F)cc4)nn3)C2)cc1 (stereo unspecified)	-17%
CCCN1C(=O)C(C)(C)COc2ccc(N)cc21	32%
CCc1nc2ccccc2c(=O)n1N=Cc1ccc(OC)cc1	4.76%
Cc1cc(F)ccc1S(=O)(=O)N1CCCOC1CNC(=O)C(=O)NCCC1=CCCCC1 (stereo unspecified)	2.41%
Cc1cc(OCC(=O)NCCc2ccccc2)ccc1C(C)C	-16% and -56%
Cn1cc(NC(=O)N2CCc3ccccc3C2)c2ccccc21	-3%
Brc1c(-c2ccccc2)nc2n1CCC2	57% (active)
Cc1cc(-c2nnc(NC(=O)C(c3ccccc3)c3ccccc3)o2)nn1C	85% (active)
Cc1ccc(NS(=O)(=O)c2ccc(F)cc2)nc1	-0.76%
Cc1cccc(-n2cc(-c3ccccc3)c3c(Nc4ccc(Oc5ccc(Cl)cc5)cc4)ncnc32)c1	-17%
CN1CCN(c2nc3ccc(NC(=O)c4ccc5c(c4)OCO5)cc3s2)CC1	-2%
CC1(C)N=C(c2ccccn2)C(C)(C)N1O	-5.91%
Cc1ccc(OCc2ccc(-c3nc(C#N)c(N4CCCCCC4)o3)o2)cc1	39.5%
CC(C)CS(=O)(=O)C1CN(C(=O)c2ccc3nsnc3c2)C1	-14%
COC(=O)c1ccc(S(=O)(=O)NCC2(c3ccc(F)cc3)CC2)cc1	-24%
CC(=NNC(=O)C(c1ccncc1)N1CCOCC1)c1ccc(Br)cc1 (stereo unspecified)	1.79%
CC(C)C(=NNc1ccccc1[N+](=O)[O-])c1ccccc1	64.3% (active)

SMILES	inhibition
OCc1cccc2cccnc12	41.4%
O=C(c1ccc(F)cc1)c1cn(Cc2ccc(F)cc2)c2cc3c(cc2c1=O)OCCO3	115% (active)
COc1ccc(SCCC(=O)Nc2nc(-c3ccccn3)cs2)cc1	81% (active)
Cc1cnc2n(c1=O)C[C@H](C(=O)Nc1ccc(OC(F)(F)F)cc1)CS2	-1%
CC1CCN(c2nc(-c3ccccn3)nc3ccccc23)CC1	102% (active)
COc1ccc(-c2ccc(CCC(=O)O)n2NC(=O)c2ccc(C(C)(C)C)cc2)cc1	-5.78%
COc1ccc(NC(=O)CCSc2ccc(C)cc2)c([N+](=O)[O-])c1	62% (active)
CCOc1ccc(N(CC)S(=O)(=O)c2cccc3nsnc23)cc1	4.13%
O=C(COC(=O)c1cccc(I)c1)c1ccc(-n2nncc2-c2ccccc2)cc1	-4%
Cc1cc(=O)[nH]c(-n2nc(C)c(CCC(=O)Nc3ccc(Cl)cc3)c2C)n1	-4%
Cc1cccc(N2CCN(C(=O)CCc3csc4nc(-c5ccccc5)cn34)CC2)c1	-16%
COc1ccc(-c2nnc(NC(=O)c3ccc(SC)cc3)o2)cc1	-3%
Nc1[nH]nc2nc(-c3ccccn3)ccc12	94.2% (active)
Cc1cc(NC(=O)COC(=O)COc2ccc(Cl)cc2C)c([N+](=O)[O-])cc1C	10.3%
CCOC(=O)c1c(-c2ccc(F)cc2)csc1NC(=O)CSc1n[nH]c(N)n1	9%
Cc1cc(S(=O)(=O)N2CCOC23CCN(C(=O)c2cc(=O)c4ccccc4o2)CC3)ccc1F	-9%
COc1ccc(C=Nc2cccc3ncccc23)cc1	86.5% (active)
O=C(NCCc1ccc(N2CCCC2)cc1)c1ccco1	-19%
CN(C)C(CNC(=O)Nc1ccc2c(c1)OCO2)c1ccsc1 (stereo unspecified)	-7%
CCOC(=O)CNC(=O)CSc1ccc2nnc(-c3cccnc3)n2n1	2.63%
O=C(C1CC=CCC1)N1CCCC(S(=O)(=O)c2ccc(F)cc2)C1 (stereo unspecified)	-14%
COc1cc(CO)ccc1OCC(=O)Nc1cccc2ccccc12	-4.4%
COc1ccc(C(=O)NN=C(c2ccccc2)c2ccccn2)cc1	-7.73%
